Results as given in PubChem BioAssay.
Activity calls are given as the source filed them. Unless noted, no rule for the calls is given here.

Legend:
[1] = system: Wnt5a (protein binding on small-molecule microarray); assay: Wnt5a binders on small-molecule microarray, primary screen, biophysical, 635/667 nm fluorescence (AID 1142); settings: 635 nm fluorescence, higher = more signal;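 also: fluorescence read at 667 nm with signal to noise per printed feature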
[2] = cell viability in Huh7 cells, primary screen, cytotoxicity control for HCV replication inhibitor project, CellTiter-Glo luminescence, basal, 48 h (AID 1143); settings: Huh7 HCV replicon, higher = more signal, called active from +8 up or from −8 down;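 also: Huh7 hepatoma cells carrying a hepatitis C replication reporter with no stimulus; test concentration not given here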
[3] = P. aeruginosa biofilm formation inhibitors, primary screen, PAO1 strain, BacTiter-Glo luminescence, LB-PBS (AID 1144); settings: 12 h, higher = more signal
[4] = CREB reporter modulators without forskolin, primary screen, cell-based, PC12, CRE-LacZ reporter, unstimulated (AID 1145); settings: no forskolin, luminescence, 4.5 h, higher = more signal, called active from +8 up or from −8 down
[5] = CREB reporter modulators under forskolin, primary screen, cell-based, PC12, CRE-LacZ reporter, forskolin-stimulated (AID 1146); settings: luminescence, 4.5 h, higher = more signal, called active from +8 up or from −8 down;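 also: PC12 cells with 6xCRE LacZ reporter stimulated by forskolin 10 µM; beta-galactosidase reporter signal reflecting CREB driven transcription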
[6] = target: Streptavidin (Streptomyces avidinii) (UniProt P22629); assay: streptavidin binders on small-molecule microarray, primary screen, artefact control for SMM compound annotation, biophysical, 635/667 nm fluorescence (AID 1147); settings: streptavidin binding, higher = more signal;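 also: signal reflects streptavidin binding to arrayed compounds as a control protein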
[7] = small-molecule binders of probe aInhba, primary screen, biochemical, small-molecule microarray, 635/667 nm fluorescence (AID 1148); settings: higher = more signal;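 also: score merges 667nm spot fluorescence with signal-to-noise for antibody binding to printed compounds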
Torsin-1A (Homo sapiens) [8] = target: Torsin-1A (Homo sapiens) (UniProt O14656); assay: torsin A binders from cell lysate, primary screen, small-molecule microarray, wild-type, 635/667 nm (AID 1149); settings: COS7 hTOR1A-WT lysate, 635 nm fluorescence, higher = more signal
Torsin-1A (Homo sapiens) [9] = target: Torsin-1A (Homo sapiens) (UniProt O14656); assay: small-molecule binders of mutant TOR1A in lysate, primary screen, cell lysate, small-molecule microarray, COS7 lysate, 635/667 nm fluorescence (AID 1150); settings: COS7 hTOR1A mutant lysate, 635 nm fluorescence, higher = more signal;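 also: score pools 667 nm emission and signal to noise measuring lysate protein binding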
[10] = system: Sonic hedgehog protein (Shh); assay: small-molecule binders of Shh protein, primary screen, biochemical, small-molecule microarray, 635/667 nm fluorescence (AID 1151); settings: small-molecule microarray binding, 635 nm fluorescence; higher = more signal;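 also: Shh protein binding to compounds spotted on small-molecule microarray slides; score combines spot fluorescence intensity with signal-to-noise across triplicate slides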
[11] = E. coli DRC41 culture turbidity changes, primary screen, E. coli filamentation inducer project, strain DRC41, OD650, 48 h (AID 1152);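 also: E. coli MC1000 strain DRC41 lacking acrAB efflux pump and sulA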; settings: E. coli DRC41 (acrAB sulA), higher = more signal, called active from +8 up or from −8 down
[12] = small-molecule binders of probe aLefty1, primary screen, biochemical, small-molecule microarray, 635/667 nm fluorescence (AID 1153); settings: higher = more signal;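 also: score merges spot fluorescence with signal-to-noise ratio from the scanned slide images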
[13] = PSAC antagonists in infected red cells, primary screen, cell-based, P. falciparum Indochina, OD700, 1 h (AID 1154); settings: P. falciparum Indochina infected RBC osmotic lysis, higher = more signal, called active from +8 up or from −8 down
[14] = PSAC antagonists in infected red cells, primary screen, cell-based, P. falciparum Indochina, OD700, 2 h (AID 1155);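 also: lysis reports solute entry through the parasite surface anion channel PSAC; channel blockers reduce lysis of infected cells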; settings: P. falciparum Indochina infected erythrocytes, osmotic lysis OD700; higher = more signal, called active from +8 up or from −8 down
[15] = osmotic lysis modulators in infected erythrocytes, primary screen, PSAC antagonist project, cell-based, P. falciparum Indochina, OD700, 3 h (AID 1156); settings: higher = more signal, called active from +8 up or from −8 down
[16] = PSAC antagonists in infected red cells, primary screen, cell-based, P. falciparum Indochina, OD700, 18 h (AID 1157); settings: P. falciparum Indochina infected erythrocytes, osmotic lysis OD700, 18 h; higher = more signal, called active from +8 up or from −8 down
[17] = modulators of S6 phosphorylation in cells, primary screen, cell-based, A549, cytoblot, luminescence, serum-stimulated (AID 1158); settings: A549 phospho-S6 cytoblot, 5 h, higher = more signal;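 also: serum-stimulated A549 lung adenocarcinoma cells; signal is phosphorylated S6 detected by cytoblot immunostaining with HRP secondary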
[18] = target: NADPH oxidase 2 (Homo sapiens) (UniProt P04839); assay: NOX2-dependent H2O2 signal modulators, primary screen, NOX inhibitor project, cell-based, HEK293-NOX2, PMA-stimulated, Amplex Red fluorescence (AID 1159); settings: 45 min, higher = more signal, called active from +8 up or from −8 down; also: test concentration not given here
[19] = target: NADPH oxidase 4 (Homo sapiens) (UniProt Q9NPH5); assay: NOX4-dependent H2O2 signal modulators, primary screen, NOX inhibitor project, cell-based, HEK293-NOX4, tetracycline-induced, Amplex Red fluorescence (AID 1160); settings: 45 min, higher = more signal, called active from +8 up or from −8 down
[20] = target: NADPH oxidase 5 (Homo sapiens) (UniProt Q96PH1); assay: NOX5-dependent H2O2 signal modulators, primary screen, NOX inhibitor project, cell-based, HEK293-NOX5, Amplex Red fluorescence (AID 1161); settings: HEK293-NOX5, ionomycin, 45 min, higher = more signal
NADPH oxidase 5 (Homo sapiens), sequence (Q96PH1 whole entry, looked up): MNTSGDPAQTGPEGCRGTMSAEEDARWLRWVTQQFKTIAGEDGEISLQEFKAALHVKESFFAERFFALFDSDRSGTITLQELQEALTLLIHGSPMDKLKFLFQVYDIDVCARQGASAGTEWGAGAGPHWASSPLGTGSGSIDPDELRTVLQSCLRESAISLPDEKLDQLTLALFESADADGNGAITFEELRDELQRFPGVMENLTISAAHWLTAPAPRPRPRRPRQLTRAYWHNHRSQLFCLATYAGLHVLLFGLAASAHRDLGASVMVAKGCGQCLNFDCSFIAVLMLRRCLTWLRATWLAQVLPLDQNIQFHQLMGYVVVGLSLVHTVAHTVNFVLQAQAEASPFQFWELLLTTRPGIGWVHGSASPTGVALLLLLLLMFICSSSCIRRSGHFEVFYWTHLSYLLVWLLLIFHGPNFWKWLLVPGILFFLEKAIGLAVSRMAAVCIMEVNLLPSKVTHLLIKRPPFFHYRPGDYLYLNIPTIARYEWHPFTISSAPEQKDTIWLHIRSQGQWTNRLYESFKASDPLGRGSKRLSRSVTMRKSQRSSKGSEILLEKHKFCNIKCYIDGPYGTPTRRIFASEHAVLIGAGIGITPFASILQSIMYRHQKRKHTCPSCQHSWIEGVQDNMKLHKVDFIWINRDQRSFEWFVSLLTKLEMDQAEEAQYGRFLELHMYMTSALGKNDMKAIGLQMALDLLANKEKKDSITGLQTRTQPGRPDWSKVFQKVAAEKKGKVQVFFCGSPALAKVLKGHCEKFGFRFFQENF

Streptavidin (Streptomyces avidinii), sequence (P22629 whole entry, looked up): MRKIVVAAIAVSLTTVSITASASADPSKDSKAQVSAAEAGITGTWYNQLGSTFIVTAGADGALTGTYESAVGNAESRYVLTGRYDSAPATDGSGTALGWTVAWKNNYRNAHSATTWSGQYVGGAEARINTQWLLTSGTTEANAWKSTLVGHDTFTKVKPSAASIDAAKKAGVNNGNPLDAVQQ
NADPH oxidase 4 (Homo sapiens), sequence (Q9NPH5 whole entry, looked up): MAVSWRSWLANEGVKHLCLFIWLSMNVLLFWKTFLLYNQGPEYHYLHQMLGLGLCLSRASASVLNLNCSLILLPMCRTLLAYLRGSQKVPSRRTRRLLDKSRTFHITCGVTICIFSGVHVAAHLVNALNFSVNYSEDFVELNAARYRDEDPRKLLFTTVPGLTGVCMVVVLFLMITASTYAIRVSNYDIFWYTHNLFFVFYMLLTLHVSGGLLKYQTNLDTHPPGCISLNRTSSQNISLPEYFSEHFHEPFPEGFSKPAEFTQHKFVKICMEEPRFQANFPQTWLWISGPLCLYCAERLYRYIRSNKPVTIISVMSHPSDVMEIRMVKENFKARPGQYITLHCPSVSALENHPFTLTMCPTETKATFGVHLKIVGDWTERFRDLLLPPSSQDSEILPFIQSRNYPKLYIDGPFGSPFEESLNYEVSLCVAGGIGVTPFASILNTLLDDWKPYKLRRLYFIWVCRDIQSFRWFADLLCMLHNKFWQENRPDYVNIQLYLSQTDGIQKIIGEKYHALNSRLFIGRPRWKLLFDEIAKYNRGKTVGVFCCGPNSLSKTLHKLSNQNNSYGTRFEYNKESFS
Torsin-1A (Homo sapiens), sequence (O14656 whole entry, looked up): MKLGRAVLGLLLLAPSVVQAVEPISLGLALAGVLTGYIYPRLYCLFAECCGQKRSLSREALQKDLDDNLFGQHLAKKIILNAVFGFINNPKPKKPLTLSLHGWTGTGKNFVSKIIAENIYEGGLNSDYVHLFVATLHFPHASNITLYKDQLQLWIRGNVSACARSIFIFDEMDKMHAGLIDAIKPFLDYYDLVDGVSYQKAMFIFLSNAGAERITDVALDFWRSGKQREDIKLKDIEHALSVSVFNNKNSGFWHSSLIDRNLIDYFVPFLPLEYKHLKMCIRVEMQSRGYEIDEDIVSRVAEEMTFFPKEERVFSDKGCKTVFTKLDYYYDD
NADPH oxidase 2 (Homo sapiens), sequence (P04839 whole entry, looked up): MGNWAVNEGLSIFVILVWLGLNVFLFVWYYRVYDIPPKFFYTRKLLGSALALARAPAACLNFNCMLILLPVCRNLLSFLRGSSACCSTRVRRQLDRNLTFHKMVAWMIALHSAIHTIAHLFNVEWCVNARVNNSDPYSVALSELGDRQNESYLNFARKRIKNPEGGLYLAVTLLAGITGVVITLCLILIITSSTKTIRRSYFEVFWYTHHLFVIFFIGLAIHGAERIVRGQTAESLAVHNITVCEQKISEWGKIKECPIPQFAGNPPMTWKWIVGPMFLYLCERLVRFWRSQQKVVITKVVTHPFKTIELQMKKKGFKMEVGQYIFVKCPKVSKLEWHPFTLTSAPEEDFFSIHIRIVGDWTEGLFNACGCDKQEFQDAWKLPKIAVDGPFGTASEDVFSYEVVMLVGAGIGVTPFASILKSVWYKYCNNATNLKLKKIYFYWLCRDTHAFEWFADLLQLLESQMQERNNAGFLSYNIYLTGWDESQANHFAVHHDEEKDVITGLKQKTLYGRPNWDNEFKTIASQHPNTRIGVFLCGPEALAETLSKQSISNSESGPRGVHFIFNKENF

SMILES | composite z-score [1] | z-score [2] | z-score [3] | z-score [4] | z-score [5] | composite z-score [6] | composite z-score [7] | composite z-score (Torsin-1A (Homo sapiens) [8]) | composite z-score (Torsin-1A (Homo sapiens) [9]) | composite z-score [10] | z-score [11] | composite z-score [12] | z-score [13] | z-score [14] | z-score [15] | z-score [16] | z-score [17] | z-score [18] | z-score [19] | z-score [20]
C[C@@H]1ON(c2ccccc2)[C@H](c2ccccc2)[C@H]1C(=O)N1C(=O)OC[C@H]1Cc1ccccc1 | -0.0187 | -1.04 (inactive) | -0.516 (inactive) | 0.951 (inactive) | 0.053 (inactive) | 1.9 | -0.0538 | 0.242 | -0.0355 | 0.637 | 0.848 (inactive) | -0.294 | 1.66 (inactive) | 0.282 (inactive) | -0.13 (inactive) | 0.379 (inactive) | 0.389 | 0.0547 (inactive) | -0.104 (inactive) | -1.37
CN1C(=O)C2C=CC(C(O)c3ccc(F)cc3)N(N3CCCCC3)C2C1=O (stereo not given) | 0.442 | 1 (inactive) | -0.273 (inactive) | 1.01 (inactive) | -0.523 (inactive) | 0.428 | 0.838 | 0.759 | 0.531 | -0.846 | -1.37 (inactive) | 0.604 | 1.02 (inactive) | 1.14 (inactive) | 0.772 (inactive) | 1.2 (inactive) | -1.08 | 0.0457 (inactive) | -0.751 (inactive) | -1.35
O=C1O[C@@H](c2ccccc2)[C@@H](c2ccccc2)N2[C@@H](c3ccc(O)cc3)[C@]3(C(=O)Nc4ccc(C#CC5(O)CCCCCC5)cc43)[C@@H](C(=O)N3CCN(c4ncccn4)CC3)[C@H]12 | 0.149 | -1.37 (inactive) | -0.775 (inactive) | -0.231 (inactive) | 0.204 (inactive) | 0.849 | -0.144 | 1.42 | 0.743 | 0.358 | 1.36 (inactive) | 0.214 | 0.0075 (inactive) | -0.443 (inactive) | -5.11 (inactive) | -0.195 (inactive) | -0.181 | 1.07 (inactive) | 0.74 (inactive) | 0.443
COC(=O)[C@@]1(Cc2ccc(OC)cc2)[C@H]2c3cc(C(=O)N4CCCC4)n(Cc4ccc(C)o4)c3C[C@H]2CN1C(=O)c1ccccc1 | 0.989 | -5.19 (inactive) | -0.101 (inactive) | -0.758 (inactive) | -2.15 (inactive) | 0.458 | 0.505 | -1.39 | 0.285 | -0.754 | -1.5 (inactive) | 1.34 | 1.63 (inactive) | -0.605 (inactive) | 1.07 (inactive) | 0.0276 (inactive) | -1.8 | -4.49 (inactive) | -2.62 (inactive) | -0.354
COc1ccc([Si](C)(C)[C@@H]2[C@@H](CCO)O[C@]3(C(=O)N(Cc4ccc(N5C(=O)c6ccccc6Oc6ccccc65)cc4)c4ccccc43)[C@H]2C)cc1 | -0.355 | -7.17 (inactive) | -0.734 (inactive) | 2.5 (inactive) | 0.286 (inactive) | -0.132 | -0.179 | -1.04 | -0.949 | 0.0769 | -0.572 (inactive) | 0.0496 | 3.28 (inactive) | 1.99 (inactive) | -1.14 (inactive) | 1.26 (inactive) | 0.0148 | 0.0702 (inactive) | 1.63 (inactive) | 2.29
COc1cccc(C[C@H]2C[C@@H](CO[Si](C(C)C)(C(C)C)C(C)C)N3C(=O)[C@]4(C(C)=O)O[C@]23[C@H]2C(=O)N(C)C(=O)[C@H]24)c1 | 0.205 | -4.4 (inactive) | 0.0793 (inactive) | 1.62 (inactive) | 0.325 (inactive) | 0.636 | -0.008 | 0.0282 | 0.611 | 1.09 | -1.09 (inactive) | -0.0713 | 4.02 (inactive) | 0.867 (inactive) | -0.382 (inactive) | 0.702 (inactive) | -0.267 | 0.083 (inactive) | 0.451 (inactive) | 0.146
CN(C)C(=O)[C@]1(Cc2ccccc2N=[N+]=[N-])N=C(c2ccc(OCCCO)cc2)O[C@@H]1c1ccccc1CN=[N+]=[N-] | 0.556 | -4.87 (inactive) | -1.57 (inactive) | 1.57 (inactive) | 0.367 (inactive) | 1.27 | 0.282 | 0.683 | 0.84 | 0.307 | 0.367 (inactive) | 0.81 | 29.4 (active) | 20 (active) | 3.02 (inactive) | 2.16 (inactive) | 0.915 | -2.57 (inactive) | -0.305 (inactive) | -1.93
NC(=O)[C@H]1[C@@H]2C(=O)O[C@@H](c3ccccc3)[C@@H](c3ccccc3)N2[C@@H](c2ccc(O)cc2)[C@]12C(=O)Nc1ccc(C#CC3(O)CCCCCC3)cc12 | 0.0428 | -4.82 (inactive) | -0.947 (inactive) | 0.272 (inactive) | 1.09 (inactive) | 0.387 | 0.0074 | 0.375 | 1.37 | 1.46 | 0.359 (inactive) | 0.354 | 2.63 (inactive) | -0.436 (inactive) | 0.67 (inactive) | -1.08 (inactive) | 1.54 | 0.487 (inactive) | -0.429 (inactive) | -2.14
C=CCN1C(=O)[C@@]2(O[C@@H](CCn3cc([C@H](O)c4ccccc4)nn3)[C@H]([Si](C)(C)c3ccc(OC)cc3)[C@H]2C)c2cc(NC(=O)c3ccc(OC)cc3)ccc21 | 0.192 | -3.14 (inactive) | -0.527 (inactive) | 3.97 (inactive) | 0.35 (inactive) | 0.429 | -0.128 | -0.0041 | -0.0819 | 1.32 | 0.55 (inactive) | -0.0016 | 6.81 (inactive) | 1.77 (inactive) | 1.39 (inactive) | 1.38 (inactive) | 0.689 | 0.106 (inactive) | 0.863 (inactive) | 0.583
